About 750 (58%) of roughly 1,300 compounds were called active. Some of the results follow. Unmarked numbers belong to inactive results. Residues, ends and D or L forms follow the SMILES beside them. *: point of attachment. Cbz = O=C(OCc1ccccc1)*
biological target: Sulfhydryl oxidase 1 (Homo sapiens) (UniProt O00391); experiment: inhibition of human sulfhydryl oxidase QSOX1 – biochemical, ROS-Glo H2O2 luminescence, HTS, primary screen (AID 1347418); conditions: recombinant QSOX1, ROS-Glo H2O2 luminescence; at 12.5 µM; hits give high values; active = any value above zero
Sequence (O00391 whole entry, looked up): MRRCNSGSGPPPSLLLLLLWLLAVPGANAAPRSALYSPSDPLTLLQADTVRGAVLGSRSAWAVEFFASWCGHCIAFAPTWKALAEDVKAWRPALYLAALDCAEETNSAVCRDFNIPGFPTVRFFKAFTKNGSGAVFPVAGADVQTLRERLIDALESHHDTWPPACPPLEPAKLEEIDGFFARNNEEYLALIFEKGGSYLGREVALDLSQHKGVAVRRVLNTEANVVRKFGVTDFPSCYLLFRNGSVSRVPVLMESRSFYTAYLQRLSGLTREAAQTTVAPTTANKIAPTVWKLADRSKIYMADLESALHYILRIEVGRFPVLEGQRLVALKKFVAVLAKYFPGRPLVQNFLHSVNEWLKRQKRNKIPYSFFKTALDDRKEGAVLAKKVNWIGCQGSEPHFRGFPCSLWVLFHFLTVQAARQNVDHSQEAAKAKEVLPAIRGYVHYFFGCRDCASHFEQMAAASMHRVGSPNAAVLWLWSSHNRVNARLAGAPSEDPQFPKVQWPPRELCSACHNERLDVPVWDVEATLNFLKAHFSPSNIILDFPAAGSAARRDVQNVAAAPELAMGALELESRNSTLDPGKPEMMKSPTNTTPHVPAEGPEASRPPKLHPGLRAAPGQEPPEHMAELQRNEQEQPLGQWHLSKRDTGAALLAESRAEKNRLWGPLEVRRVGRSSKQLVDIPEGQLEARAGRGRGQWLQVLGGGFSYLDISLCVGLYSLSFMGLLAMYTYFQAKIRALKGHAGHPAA

| Compound | inhibition |
| --- | --- |
| O=c1[nH]cnc2[nH]ncc12 | 7.1% (active) |
| CCCCCCCC/C=C\CCCCCCCC(=O)NCc1ccc(O)c(OC)c1 | -4.3% |
| COc1ccccc1CNCCCCCCNCCCCCCCCNCCCCCCCNc1ccccc1OC | 1.8% (active) |
| CC(/C=C/c1cccc(Oc2ccc(F)cc2)c1)N(O)C(N)=O (centres undefined) | 2.4% (active) |
| CSc1ccc(C(=O)c2[nH]c(=O)[nH]c2C)cc1 | -1.7% |
| CC(C)NC[C@H](O)c1ccc(O)c(O)c1 | 1.4% (active) |
| Cc1cccc(C)c1OCC(N)C(C)C (centres undefined) | 4.5% (active) |
| CNCCc1cnc(CCC(c2ccccc2)c2ccccc2)[nH]1 | -2.3% |
| O=C1OC(=O)C2C3CCC(O3)C12 (centres undefined) | -1.3% |
| Cc1cc(C(C)(C)C)cc(C)c1CC1=NCCN1 | 3.9% (active) |
| O=c1[nH]c(=O)n([C@H]2C[C@H](O)[C@@H](CO)O2)cc1/C=C/Br | -4% |
| CO/N=C(\C(=O)N[C@@H]1C(=O)N2C(C(=O)O)=C(CSc3nc(=O)c(O)nn3C)CSC12)c1csc(N)n1 (some centres undefined) | -1.9% |
| CNCCCN1c2ccccc2CCc2ccccc21 | 5.2% (active) |
| O=C(O)c1cc(=O)cc(C(=O)O)[nH]1 | -2% |
| Cc1cccc(-c2[nH]c(C(C)(C)C)nc2-c2ccc3nccnc3c2)n1 | 6% (active) |
| OC[C@H]1O[C@@H](n2cnc3c(NC4CCCC4)ncnc32)C(O)[C@H]1O (some centres undefined) | 0.7% (active) |
| CCOC(=O)c1ncn2c1CN(C)C(=O)c1cc(F)ccc1-2 | 0.3% (active) |
| CCn1cc(C(=O)O)c(=O)c2cc(F)c(N3CCNC(C)C3)c(F)c21 (centres undefined) | -1.7% |
| CCNC(=O)N1CCN(CCCC(c2ccc(F)cc2)c2ccc(F)cc2)CC1 | -0.9% |
| O=[N+]([O-])c1cccc2cn[nH]c12 | -7.7% |
| CCN(CC)C(=S)SSC(=S)N(CC)CC | 14.5% (active) |
| CC(C)(C)c1cc(/C=C(\C#N)C(N)=S)cc(C(C)(C)C)c1O | 37.7% (active) |
| Cc1nnc(SCC2=C(C(=O)O)N3C(=O)[C@@H](NC(=O)Cn4cnnn4)[C@H]3SC2)s1 | -3.9% |
| CCc1cccc(N(C)C(N)=Nc2cccc3ccccc23)c1 | 8.7% (active) |
| c1ccc(C(NCCNC(c2ccccc2)c2ccccc2)c2ccccc2)cc1 | 6% (active) |
| N=C(N)c1ccc(N)cc1 | 5.7% (active) |

| Compound | inhibition |
| --- | --- |
| CN(C)C(=O)C(CCN1CCC(O)(c2ccc(Cl)cc2)CC1)(c1ccccc1)c1ccccc1 | -0.9% |
| O=C(O)/C(=C/c1c(C(=O)O)[nH]c2cc(Cl)cc(Cl)c12)c1ccccc1 | 3.9% (active) |
| CCOC(=O)C(C)(C)Oc1ccc(Cl)cc1 | -1.7% |
| COc1ccccc1N1CCN(CCN(C(=O)c2ccc(I)cc2)c2ccccn2)CC1 | 11.2% (active) |
| CC(Cc1ccc(O)c(O)c1)C(C)Cc1ccc(O)c(O)c1 (centres undefined) | 45.8% (active) |
| CNCCC(Oc1ccccc1C)c1ccccc1 (centres undefined) | 0% |
| S=C([S-])OC1CC2C[C+]1C1CCCC21 (centres undefined) | -1.8% |
| NS(=O)(=O)C#Cc1ccccc1 | 0.5% (active) |
| Cc1ccccc1N1C(=O)c2cc(S(N)(=O)=O)c(Cl)cc2NC1C (centres undefined) | 0.3% (active) |
| CCN(CC)CCNC(=O)c1ccc(NC(C)=O)cc1 | 0.3% (active) |
| CN1C2CCC1CC(OC(=O)c1c[nH]c3ccccc13)C2 (centres undefined) | 2.4% (active) |
| CCCCCCCC/C=C\CCCCCCCC(=O)NCCO | 6.9% (active) |
| NCCCC(N)(C(=O)O)C(F)F (centres undefined) | -2.3% |
| CC(C)(C)c1onc(OCP(=O)(O)O)c1CC(N)C(=O)O (centres undefined) | 4.7% (active) |
| Fc1cccc(/C=N/N=C/c2cccc(F)c2)c1 | 1.9% (active) |
| CCn1cc(C(=O)O)c(=O)c2cc3c(cc21)OCO3 | 2.6% (active) |
| COC(=O)[C@@H](N)Cc1ccc(O)c(O)c1 | 1.3% (active) |
| O=C1N=C([O-])CN1/N=C/C1=C[C+]=C(c2ccc([N+](=O)[O-])cc2)O1 | 3.6% (active) |
| CC(C)ON([C@@H](C(=O)NO)C(C)C)S(=O)(=O)c1ccc(-c2ccccc2)cc1 | 8.9% (active) |
| COc1cc2nc(N3CCN(C(=O)C4COc5ccccc5O4)CC3)nc(N)c2cc1OC (centres undefined) | 4.9% (active) |
| NC(C(=O)N[C@@H]1C(=O)N2C(C(=O)O)=C(Cl)CS[C@H]12)c1ccccc1 (some centres undefined) | 0.4% (active) |
| CCCCCCCCCCC(C)(C)C(=O)Nc1c(OC)cc(OC)cc1OC | -1% |
| O=C1CCc2cc(OCCCCc3nnnn3C3CCCCC3)ccc2N1 | 1.5% (active) |
| CN1C(=O)CC[C@H]1c1cccnc1 | -4% |
| COc1cccc(-c2cc(=O)c3ccccc3o2)c1N | 0.9% (active) |
| COc1cc(OC)c(/C=C2/C(=O)Nc3ccccc32)c(OC)c1 | -8.1% |

| Compound | inhibition |
| --- | --- |
| COC(=O)C1=C(C)NC(C)=C(C(=O)OCCN(C)Cc2ccccc2)C1c1cccc([N+](=O)[O-])c1 (centres undefined) | -1.6% |
| N=C(N)SCCN | 6.4% (active) |
| COc1ccc(NC(=O)c2ccc(-c3ccc(-c4noc(C)n4)cc3C)cc2)cc1N1CCN(C)CC1 | -1.1% |
| O=C1NC(=O)c2cc(Nc3ccccc3)c(Nc3ccccc3)cc21 | 44.9% (active) |
| CC1=C(CC(=O)O)c2cc(F)ccc2/C1=C\c1ccc(S(C)(=O)=O)cc1 | 3.1% (active) |
| COc1ccccc1N1CCN(CCCCNC(=O)c2ccc3ccccc3c2)CC1 | 12.2% (active) |
| COC(=O)[C@@H]1[C@H]2C[C@H]3c4[nH]c5ccccc5c4CCN3C[C@@H]2CC[C@@H]1O | 1.4% (active) |
| CC1CNCCN1S(=O)(=O)c1cccc2cnccc12 (centres undefined) | 10.4% (active) |
| O=C(/C=C/c1ccc(O)cc1)c1ccc(O)cc1O | 20.8% (active) |
| O=C1c2c(O)cc(O)cc2OC(c2ccc(O)c(O)c2)C1O (centres undefined) | 9.8% (active) |
| CCCCN1CCC(n2c(=O)[nH]c3ccccc32)CC1 | -1.6% |
| O=C(O)C1=CC(=C(c2ccc(O)c(C(=O)O)c2)c2ccc(O)c(C(=O)O)c2)C=CC1=O | 17.4% (active) |
| CCCc1c(-c2ccc(O)cc2)nn(-c2ccc(O)cc2)c1-c1ccc(O)cc1 | 17.5% (active) |
| Nc1ncnc2c1nc(Br)n2C1OC2COP(=O)(O)O[C@@H]2C1O (some centres undefined) | -1.8% |
| CCN1CCCC1CNC(=O)c1cc(S(=O)(=O)CC)c(N)cc1OC (centres undefined) | -1% |
| CN1CCc2cc(O)c(O)cc2C(c2ccccc2)C1 (centres undefined) | 14.7% (active) |
| CC(C)[C@H](NC(=O)OCc1ccccc1)C(=O)N[C@H](C=O)Cc1ccccc1 (Cbz-Val-Phe-aldehyde) | -1.6% |
| O=S(=O)(c1cccc2c(Cl)cccc12)N1CCCNCC1 | 0.5% (active) |
| CCCCNc1ccc(C(=O)OCCN(C)C)cc1 | -1.8% |
| NC(N)=N/N=C/c1c(Cl)cccc1Cl | -2.6% |
| COc1ccc(C(=O)NCc2cccnc2)cc1C(=O)NCc1cccnc1 | -2.9% |
| N[C@H](C(=O)O)[C@H]1C[C@@H]1C(=O)O | 0.2% (active) |
| CCOC(=O)C1=C[C@]2(CC)CCCN3CCc4c(n1c1ccccc41)[C@@H]32 | 0.9% (active) |
| CC(C)NCC(O)COc1ccc(COCCOC(C)C)cc1 (centres undefined) | 3.9% (active) |
| CC1=C(C(=O)O)N2C(=O)[C@@H](NC(=O)C(N)c3ccccc3)[C@H]2SC1 (some centres undefined) | 2.2% (active) |
| COCc1nc2c([nH]1)c(=O)n(C)c(=O)n2CC(C)C | -1.5% |

| Compound | inhibition |
| --- | --- |
| N[C@@H](CCC(=O)N[C@H](CSN=O)C(=O)NCC(=O)O)C(=O)O | -4.8% |
| CCCCCCC(=O)OC1CC(C)(C)NC(C)(C)C1 | 1.1% (active) |
| O=C(CCCN1CCC(O)(c2cccc(C(F)(F)F)c2)CC1)c1ccc(F)cc1 | -4.6% |
| CCCn1c(=O)c2c(ncn2C)n(CCC)c1=O | 4.1% (active) |
| N#C/C(=C\c1ccc(O)c(O)c1)C(=O)NCCCc1ccccc1 | 21% (active) |
| O=[N+]([O-])c1ccc2c(c1)S(=O)(=O)C=C2 | 2% (active) |
| CN1CC(=O)N/C1=N\C(=O)Nc1cccc(Cl)c1 | -0.1% |
| CCN1/C(=C/C(C)=O)Sc2ccc(OC)cc21 | 10.3% (active) |
| OC[C@H]1O[C@H](n2cnc3c(N[C@H]4CCC[C@@H]4O)ncnc32)[C@H](O)[C@@H]1O | -1.9% |
| CCN(Cc1ccncc1)C(=O)C(CO)c1ccccc1 (centres undefined) | -4.5% |
| CN(C)CC[C@@H](c1ccc(Cl)cc1)c1ccccn1 | 0% |
| NC/C=C\C(=O)O | -0.4% |
| CN(C)CCCc1cc(C(=O)Nc2ccc(-c3ccncc3)cc2)ccc1O | 2.5% (active) |
| COC(=O)Nc1nc2ccc(C(=O)c3cccs3)cc2[nH]1 | -0.8% |
| O=Nc1c(-c2c(O)[nH]c3ccccc23)[nH]c2ccccc12 | 42.8% (active) |
| CC(C)(C)NCC(O)COc1cccc2[nH]c(=O)[nH]c12 (centres undefined) | 0.2% (active) |
| CCOC(=O)C1=C(C)NC(C)=C(C(=O)OCC)C1c1c(F)c(F)c(F)c(F)c1F | -3.2% |
| Clc1ccccc1C(c1ccccc1)(c1ccccc1)n1ccnc1 | 10.5% (active) |
| Cc1ccc(/C(=C\CN2CCCC2)c2ccccn2)cc1 | -2.5% |
| CN(C)c1nc(N)c(C(=O)N=C(N)N)nc1Cl | 0.7% (active) |
| O=c1ccn([C@@H]2O[C@H](COP(=O)(O)OP(=O)(O)O)[C@@H](O)[C@H]2O)c(=O)[nH]1 | -4.1% |
| O=C(c1ccc(F)cc1)C1CCN(CCn2c(=O)[nH]c3ccccc3c2=O)CC1 | 1.5% (active) |
| C=CCc1cccc(/C=N/NC(=O)CN2CCN(Cc3ccccc3)CC2)c1O | -3.2% |
| CCCCS(=N)(=O)CC[C@H](N)C(=O)O (some centres undefined) | 2.8% (active) |
| CN(C(=O)CCCOc1ccc2[nH]c(=O)ccc2c1)C1CCCCC1 | -1.6% |
| CCCc1c(OCCCOc2ccc(OCC(=O)O)cc2)ccc(C(C)=O)c1O | 4.1% (active) |
